Records with an inconclusive call do not appear. Calls of active or inactive are those of the source. Calls come from the whole dose curve; as a rule, active = well fitted cell-killing curve with a large enough effect; inconclusive = small, poorly fitted or top-dose-only effect, or effect the other way; inactive = flat fitted curve, though single readings scatter. Where a SMILES comes first, the peptide text is derived from it. [ ]: non-standard residue; d: D form. Hyp = O=C(O)[CH]1C[CH](O)CN1; Phe(ol) = N[CH](CO)Cc1ccccc1; Iva = CC[C](C)(N)C(=O)O; Aib = CC(C)(N)C(=O)O
Experiments:
Test in all cases: Primary qHTS to identify gynecologic anti-cancer compounds using libraries of approved drugs and bioactive compounds (AID 1345084); note: nearly all actives have a fitted effect of over 55% in size
C33A = settings: Gynecologic cancer cell panel viability, ATPlite luminescence, 48 h; series mostly up to 57.5 µM
Method in brief: (§1)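 Cells, 1,000 per well, were allowed to settle for 16 h at 37 C before compound addition. Five concentrations were tested for 48 h, and viability was read by ATPlite luminescence after 15 min at room temperature.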

CAOV3 = settings: Gynecologic cancer cell panel viability, ATPlite luminescence, 48 h; series mostly up to 57.5 µM
Method in brief: as §1

CASKI = settings: Gynecologic cancer cell panel viability, ATPlite luminescence, 48 h; series mostly up to 57.5 µM
Method in brief: as §1

Es-2 = settings: Gynecologic cancer cell panel viability, ATPlite luminescence, 48 h; series mostly up to 57.5 µM
Method in brief: as §1

HeLa = settings: Gynecologic cancer cell panel viability, ATPlite luminescence, 48 h; series mostly up to 57.5 µM
Method in brief: as §1

Hek293T = settings: Gynecologic cancer cell panel viability, ATPlite luminescence, 48 h, control line for the selectivity index; series mostly up to 57.5 µM
Method in brief: as §1

JEG-3 = settings: Gynecologic cancer cell panel viability, ATPlite luminescence, 48 h; series mostly up to 57.5 µM
Method in brief: as §1
% is set by controls: 0 for no effect and ±100 for the full control effect.

C[C@H](Nc1cc2c(-c3ccc4c(c3)OCO4)noc2cn1)c1ccccc1
inactive: Potency (C33A) | Potency (CAOV3) | Potency (CASKI) | Potency (Es-2) | Potency (HeLa) | Potency (Hek293T) | Potency (JEG-3)

COc1cccc(CN(C(=O)CC(C)(C)C)[C@H]2C[C@H](C(=O)N3CCNCC3)N(Cc3ccc4c(c3)OCO4)C2)c1
inactive: Potency (C33A) | Potency (CAOV3) | Potency (CASKI) | Potency (Es-2) | Potency (HeLa) | Potency (Hek293T) | Potency (JEG-3)

C#CCNCc1cc2cc(OCc3ccccc3)ccc2[nH]1
inactive: Potency (C33A) | Potency (CAOV3) | Potency (CASKI) | Potency (Es-2) | Potency (HeLa) | Potency (Hek293T) | Potency (JEG-3)

COc1ccc(NC(=O)c2ccc(C(=N)N(C)C)cc2)c(C(=O)Nc2ccc(Cl)cn2)c1
inactive: Potency (C33A) | Potency (CAOV3) | Potency (CASKI) | Potency (Es-2) | Potency (HeLa) | Potency (Hek293T) | Potency (JEG-3)

CCC(C(C)O)n1ncn(-c2ccc(N3CCN(c4ccc(OCC5COC(Cn6cncn6)(c6ccc(F)cc6F)C5)cc4)CC3)cc2)c1=O (stereo not drawn)
inactive: Potency (C33A) | Potency (CAOV3) | Potency (CASKI) | Potency (Es-2) | Potency (HeLa) | Potency (JEG-3)

C=C(C)C1CCC2(C(=O)O)CCC3(C)C(CCC4C5(C)C(C=O)C(O)C(C)(C)C5CCC43C)C12 (stereo not drawn)
inactive: Potency (C33A) | Potency (CAOV3) | Potency (CASKI) | Potency (Es-2) | Potency (HeLa) | Potency (Hek293T) | Potency (JEG-3)

C=C1CC[C@@H](O)[C@]2(C)C[C@H]3OC(=O)C(=C)[C@H]3CC12 (stereo partly drawn)
inactive: Potency (C33A) | Potency (CAOV3) | Potency (CASKI) | Potency (Es-2) | Potency (HeLa) | Potency (JEG-3)

CCC(C)(NC(=O)C(CCC(N)=O)NC(=O)C1CC(O)CN1C(=O)C(C)(C)NC(=O)C(C)(C)NC(=O)C(CC(C)C)NC(=O)CNC(=O)C(NC(=O)C(C)(C)NC(=O)C(C)(C)NC(=O)C(C)(C)NC(=O)C(Cc1ccccc1)NC(C)=O)C(C)C)C(=O)N1CC(O)CC1C(=O)NC(C)(C)C(=O)NC(CO)Cc1ccccc1 (stereo not drawn) (Ac-F[Aib][Aib][Aib]VGL[Aib][Aib][Hyp]Q[Iva][Hyp][Aib][Phe(ol)]; configuration not given here)
inactive: activity change, negative = cytotoxicity (C33A) -28.9% [at 6.55 µM] | activity change, negative = cytotoxicity (CAOV3) -2.26% [at 6.55 µM] | activity change, negative = cytotoxicity (CASKI) -19.9% [at 6.55 µM] | activity change, negative = cytotoxicity (Es-2) -0.689% [at 6.55 µM] | activity change, negative = cytotoxicity (HeLa) -3.33% [at 6.55 µM] | activity change, negative = cytotoxicity (Hek293T) -7.78% [at 6.55 µM] | activity change, negative = cytotoxicity (JEG-3) -14.6% [at 6.55 µM]

CCC(C)CNCC(=O)N1CCc2sccc2C1COc1cccc(C)c1 (stereo not drawn)
inactive: Potency (C33A) | Potency (CAOV3) | Potency (CASKI) | Potency (Es-2) | Potency (HeLa) | Potency (Hek293T) | Potency (JEG-3)

Cn1ncnc1[C@@H]1c2n[nH]c(=O)c3cc(F)cc(c23)N[C@H]1c1ccc(F)cc1
inactive: Potency (C33A) | Potency (CAOV3) | Potency (CASKI) | Potency (Es-2) | Potency (HeLa) | Potency (Hek293T) | Potency (JEG-3)

CC(C)(N)c1ncc(-c2ccc(OC(F)(F)F)cc2)[nH]1
inactive: Potency (C33A) | Potency (CAOV3) | Potency (CASKI) | Potency (Es-2) | Potency (HeLa) | Potency (Hek293T) | Potency (JEG-3)

COc1cc(OC)c(NC(=O)c2ccc(Cc3cc4c(cc3C)C(C)(C)CCC4(C)C)o2)c(OC)c1
inactive: Potency (C33A) | Potency (CAOV3) | Potency (CASKI) | Potency (Es-2) | Potency (HeLa) | Potency (Hek293T) | Potency (JEG-3)

C=C1/C(=C/C=C2\CCC[C@@]3(C)C2CCC3[C@H](C)/C=C/[C@@H](O)C2CC2)C[C@@H](O)C[C@@H]1O (stereo partly drawn)
inactive: Potency (C33A) | Potency (CAOV3) | Potency (CASKI) | Potency (Es-2) | Potency (HeLa) | Potency (Hek293T) | Potency (JEG-3)

Cc1cc2sc(NC(=O)Cc3ccccc3)nc2cc1Cl
inactive: Potency (C33A) | Potency (CAOV3) | Potency (CASKI) | Potency (Es-2) | Potency (HeLa) | Potency (Hek293T) | Potency (JEG-3)

O=C(Nc1ccc(Cl)cc1)c1ccccc1NCc1ccncc1
inactive: Potency (C33A) | Potency (CAOV3) | Potency (CASKI) | Potency (Es-2) | Potency (HeLa) | Potency (Hek293T) | Potency (JEG-3)

Cc1cc(C(=O)Cn2cc(C#N)ccc2=O)c(C)n1Cc1ccccc1
inactive: Potency (C33A) | Potency (CAOV3) | Potency (CASKI) | Potency (Es-2) | Potency (HeLa) | Potency (JEG-3)

CCN(c1cc(-c2ccc(CN3CCOCC3)cc2)cc(C(=O)NCc2c(C)cc(C)[nH]c2=O)c1C)C1CCOCC1
inactive: Potency (C33A) | Potency (CAOV3) | Potency (CASKI) | Potency (Es-2) | Potency (HeLa) | Potency (Hek293T) | Potency (JEG-3)

CN1CCN(C2=Nc3ccccc3Nc3ccc(Cl)cc32)CC1
inactive: Potency (C33A) | Potency (CAOV3) | Potency (CASKI) | Potency (Es-2) | Potency (HeLa) | Potency (Hek293T) | Potency (JEG-3)

Cc1cc(C(=O)Nc2cc(Oc3ccc4nc(NC(=O)C5CC5)cn4n3)ccc2C)n(C)n1
inactive: Potency (C33A) | Potency (CAOV3) | Potency (CASKI) | Potency (Es-2) | Potency (HeLa) | Potency (Hek293T) | Potency (JEG-3)

COc1cc(C(=O)NCC2(N(C)C)CCCC2)cc(OC)c1OCc1ccccc1
inactive: Potency (C33A) | Potency (CAOV3) | Potency (CASKI) | Potency (Es-2) | Potency (HeLa) | Potency (Hek293T) | Potency (JEG-3)

CN(C)C(=O)Nc1cccc(-c2ccc(N(C)C)cc2)c1
inactive: Potency (C33A) | Potency (CAOV3) | Potency (CASKI) | Potency (Es-2) | Potency (HeLa) | Potency (JEG-3)

From PubChem BioAssay (NCATS)
